Bioassay records as filed in PubChem BioAssay.
An excerpt weighted towards active compounds, which were near 9.6% of everything screened.
HCT116 bCat-KO – beta-catenin-lacking colon tumor cell growth suppression; HCT116 beta-catenin knockout viability, CellTiter-Glo, 60 h; active compounds read low; viability, % at 10 µM; 1.5% of 140,000 active; AID 818;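 active = viability at or under a set limit, the compound median less 4 SD, cut at about 6% in these data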;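 also: 0% = Hyamine 1622 control at 20 µM and 100% = untreated cell control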
INS promoter inh – TRM-6 insulin promoter activity inhibition. 0.9% of 130,000 active. TRM-6 cells (human fetal islet line), insulin promoter-eGFP reporter, imaging; reporter expression induced with tamoxifen. inhibition, % at 2 µM;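 active = inhibition above the mean plus 3 SD, with well images judged a real hit on visual review, cut at about 60% in these data, passing the limit was not always enough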
PTEN del growth – growth suppressors of cells with PTEN tumor suppressor deletion; HCT116 PTEN-null viability, CellTiter-Glo, 60 h; active compounds read low; viability, % at 10 µM; 1.2% of 140,000 active;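 active = viability at or below a set limit, 4 SD under the median of all tested compounds, cut at about 3.7% in these data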;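 also: PTEN knockout HCT116 line with beta catenin targeted HCT116 as companion control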
Insulin prom up – MIN6 insulin promoter up-regulation; z-score at 5 µM; AID 1625; MIN6 insulin promoter-GFP reporter, high-content imaging; active compounds read high; 0.3% of 190,000 active;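 active = z-score above 3 at 5 µM with at least 500 cells counted in the well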
Autophagy mod – alters autophagy in cells | AID 463193 | 0.98% of 190,000 active | calls only at 10 µM (by protocol) | MEF GFP-LC3 puncta imaging; test concentration mostly 10 µM;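 active = percentage of spot-positive cells more than 3 SD above its plate mean, without a fluorescence outlier flag or 80% toxicity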;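 also: spot-positive cell cutoff set from DMSO-treated cells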
Lmaj promast – Leishmania major promastigote growth inhibition | 9% of 200,000 active | AID 1063 | inhibition, % at 10 µM | Leishmania major promastigotes, resazurin fluorescence viability; in the data active = inhibition above about 50%;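 also: promastigotes grown with compound for 44 hours at 28 °C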
* hit, by the source's call; i = inactive; ? = inconclusive; · = not tested or not shown; + = active, no number.

SMILES | HCT116 bCat-KO | INS promoter inh | PTEN del growth | Insulin prom up | Autophagy mod | Lmaj promast
O=C(NCCCN1CCOCC1)C(Sc1ccccc1)c1ccccc1 (centres undefined) | 105 | -13 | 100 | 0.41 | i | 91*
CCCCN(CC)CCCNC(=O)c1cc2cc3ccc(OC)cc3nc2o1 | 51 | -6 | 39 | -0.39 | i | 96*
CCOc1ccc(CSC2=NCCN2)cc1Cl | 67 | · | 75 | -0.85 | i | 22
CC(=O)c1ccc(NC(=S)NN2C(C)CCCC2C)cc1 (centres undefined) | · | · | · | -1.1 | i | -4
CNC(=S)N1CCN(C(=O)c2ccco2)CC1 | 94 | 24 | 102 | 0.73 | i | 75*
CCOc1ccc(N2C(=O)C(c3ccccc3)=C(c3nc4ccccc4s3)C2NC(C)=O)cc1 (centres undefined) | 62 | -453 | 67 | · | i | 51*
Cc1nc(NC(=O)c2csc3ccccc23)sc1C | 72 | · | 67 | 0.45 | i | 60*
COC(=O)c1ccccc1NC(=O)c1cc(-c2cccs2)on1 | 17 | 7 | 10 | -0.31 | + | -4
COC(=O)c1ccc(C23CC4(C2)[C@H](CN(Cc2cccnc2)[C@@H]4c2ccccc2)C3c2ccc(C(F)(F)F)cc2)cc1 (some centres undefined) | · | · | · | 0.77 | · | ·
C(=N\Nc1nc2ccccc2[nH]1)/c1ccncc1 | · | -67 | · | -0.67 | i | 14
COC(=O)c1cc(C(=O)OC)cc(-n2c(C)cc(C(=O)CC#N)c2C)c1 | 92 | · | 110 | 0.45 | i | 95*
COc1ccc(C2(O)CC3CCC(C2)N3c2cc(C)nc(-c3ccccc3)n2)cc1 (centres undefined) | 70 | · | 65 | -1.5 | i | 63*
Cc1ccc(-c2cc(-c3ccccc3)nc(Cl)n2)cc1 | 56 | · | 56 | -0.24 | i | -3
Cc1ccc(NC(=O)CCC(=O)OCC(=O)c2ccc(-c3ccccc3)cc2)cc1 | 102 | 8 | 97 | · | i | -8
O=S(=O)(Nc1ccc(N2CCCCC2)cc1)c1ccc(F)c(F)c1 | 91 | 6 | 90 | -0.02 | i | 67*
Nc1ccccc1SCC(=O)Nc1ccc(N2CCOCC2)cc1 | 89 | 0 | 99 | -0.12 | i | -1
COc1cnc(-c2ccccn2)nc1Oc1cccc(Cl)c1 | 75 | · | 69 | · | i | 100*
CCOc1ccc(C(C)NC(=O)c2cccc(F)c2)cc1 (centres undefined) | 104 | -9 | 100 | -0.26 | i | -2
Cc1ccccc1Oc1cc(NC(=O)Cn2cnc([N+](=O)[O-])c2)cc([N+](=O)[O-])c1 | · | -10 | · | -0.39 | i | 97*
Cc1cc(C(=O)Nc2cccc3ncccc23)no1 | 86 | 43 | 87 | 0.43 | i | 0
O=C(c1nnsc1S(=O)c1ccc(Cl)cc1)N1CCOCC1 (centres undefined) | · | -218 | · | 0.35 | i | 100*
COc1ccc(C(=O)NC(=S)Nc2ccccc2F)cc1 | 101 | -11 | 96 | -0.21 | i | 64*
O=C(Nc1nc(-c2ccc(Cl)cc2)cs1)c1cccnc1 | 62 | -129 | 33 | 0.25 | i | -1
Cc1ccc(NC(=O)Cc2csc(-c3ccccc3)n2)cc1F | 96 | · | 93 | -0.15 | i | 4
CCOC(=O)c1sc(NC(=O)CCN2CCN(CC)CC2)c(C(=O)OCC)c1C | · | · | · | -0.66 | i | 100*
SMILES | HCT116 bCat-KO | INS promoter inh | PTEN del growth | Insulin prom up | Autophagy mod | Lmaj promast
N#Cc1c(-c2ccccc2)cc(-c2ccccc2)nc1SCC(=O)NCC(=O)O | · | · | · | 0.22 | · | ·
CCOC(=O)Cn1nnnc1C(CC)N(Cc1ccccc1)Cc1cc2cc(C)ccc2[nH]c1=O (centres undefined) | 93 | 50 | 76 | -1.8 | i | 97*
COc1cc(OC)cc(C(=O)N2CCN(c3ccccc3F)CC2)c1 | 85 | 56 | 91 | 0.46 | i | 2
CC(C)(C)CC(C)(C)NC(=S)N1CCN(Cc2ccc3c(c2)OCO3)CC1 | · | -45 | · | 0.33 | i | 82*
COc1ccccc1CNC(=S)Nc1ccc2nc(N3CCN(C)CC3)cc(C)c2c1 | · | 7 | · | 1.1 | i | 100*
COC(=O)c1ccc(NC(=O)CN2C(=O)CCC2=O)cc1 | 102 | · | 106 | 1.1 | i | -9
COc1ccc(C(=O)OCCCN(C)C)cc1OC | 87 | 41 | 96 | ? | i | 58*
COc1ccc(C2C(C#N)=C(N)Oc3c2ccc2cccnc32)cc1OC (centres undefined) | · | -190 | · | 0.38 | i | 5
O=C(NC1CCCCC1)N(Cc1nc2ccccc2c(=O)[nH]1)C1CCCC1 | 86 | · | 85 | -0.31 | i | 2
CC1(C)Cc2c(sc3nc(-c4ccccc4)n(N)c(=O)c23)CO1 | 82 | -21 | 89 | 0.51 | i | -3
O=C(Nc1ccc(S(=O)(=O)N2CCCCC2)cc1)c1ccc(CN2CCOCC2)cc1 | 5.9* | ? | 10 | ? | i | 13
CSc1nc(-c2ccc(Cl)cc2Cl)[nH]c(=O)c1C#N | 97 | 79* | 102 | 0.17 | i | 0
Cc1ccc(NC(=S)N(C)N)cc1Cl | · | · | · | -0.28 | i | 0
COc1ccc(NC(=S)N2CCCN(Cc3cccc(Cl)c3)C2)cc1 | · | 14 | · | -1.8 | i | 94*
COc1ccc(NC(=O)/C(=C/c2ccc3c(c2)OCO3)NC(C)=O)cc1 | 95 | -15 | 95 | 1.8 | i | 71*
Cc1ccc(C(=O)N2CCN(C(=O)c3ccc(C)cc3)C2)cc1 | · | · | · | -0.02 | i | 1
CCN1CCN(CCCNC(=O)c2cc3cc4ccc(OC)cc4nc3o2)CC1 | 50 | 25 | 61 | -0.48 | i | 100*
O=C(OCn1nnc2ccccc2c1=O)c1ccc(O)cc1 | · | · | · | 0.25 | i | -5
CC(C)Oc1ccc(CCC(=O)NNC(=S)Nc2ccccc2)cc1 | · | · | · | -0.35 | · | ·
O=C(NCc1ccncc1)C(=O)NCC(c1ccccc1)c1ccccc1 | 92 | 26 | 95 | 1.2 | i | 57*
C[C@H](NC(=O)c1ccccc1)C(=O)Nc1nc(-c2ccccn2)cs1 | · | -33 | · | 0.06 | i | 13
CCOC(=O)c1ccccc1-n1c(C)cc(C2N=C(N)Nc3nc4ccccc4n32)c1C (centres undefined) | 97 | 0 | 94 | -0.65 | i | -3
COc1ccc(OC)c(NC(=O)C(=O)/C=C(\O)c2cc(OC)ccc2OC)c1 | 96 | -13 | 110 | 0.9 | i | -3
O=C(c1nc2ncccn2n1)N1CCN(c2ccc(F)cc2)CC1 | 86 | -32 | 85 | 1.7 | i | -9
CSc1nc2nccc(/C=C\c3ccccc3)n2n1 | 4.5* | 30 | 4 | · | i | 86*
COc1ccc(-n2nnnc2-c2cccc(OC)c2)cc1 | 19 | -50 | 19 | 0.04 | + | 1
O=C(NCc1ccccc1)N[C@@H](Cc1c[nH]c2ccccc12)C(=O)O | 94 | 75* | 109 | 0.47 | i | -5
O=C1NC(Cc2c[nH]c3ccccc23)C(=O)N1CCOc1ccccc1 (centres undefined) | 98 | -12 | 98 | 0.17 | i | 96*
Cc1ccc2nc(NC(=O)c3ccc(S(=O)(=O)N4CCCc5ccccc54)cc3)sc2c1 | 57 | 1 | 60 | 0.22 | i | 98*
CC1(C)CC(=O)C2=C(C1)N(c1ccc(F)cc1)C(=O)CC2c1cccnc1 (centres undefined) | 83 | · | 93 | · | i | -7
